“And” between values parts separate entries of the source, which are not always exact repeats. Identical values can stand only once. Out of some 190,000 compounds screened, about 810 (0.43%) were called active. This is one part of a sample in which actives are shown more often than they occur. No stated cut-off is given here; in the data, active means inhibition above about 50%; inactive means the rest.
These compounds were tested against Mannose-6-phosphate isomerase (Homo sapiens) (UniProt P34949) (assay: MPI enzyme activity inhibition – biochemical, fluorescence intensity, coupled assay, primary screen (AID 1209;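 further: plate controls were DMSO vehicle for no effect and wells lacking substrate for full effect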)). Conditions: purified PMI enzyme, at 20 µM, stronger effect = higher value.
Sequence of Mannose-6-phosphate isomerase (Homo sapiens) (P34949 whole entry, looked up): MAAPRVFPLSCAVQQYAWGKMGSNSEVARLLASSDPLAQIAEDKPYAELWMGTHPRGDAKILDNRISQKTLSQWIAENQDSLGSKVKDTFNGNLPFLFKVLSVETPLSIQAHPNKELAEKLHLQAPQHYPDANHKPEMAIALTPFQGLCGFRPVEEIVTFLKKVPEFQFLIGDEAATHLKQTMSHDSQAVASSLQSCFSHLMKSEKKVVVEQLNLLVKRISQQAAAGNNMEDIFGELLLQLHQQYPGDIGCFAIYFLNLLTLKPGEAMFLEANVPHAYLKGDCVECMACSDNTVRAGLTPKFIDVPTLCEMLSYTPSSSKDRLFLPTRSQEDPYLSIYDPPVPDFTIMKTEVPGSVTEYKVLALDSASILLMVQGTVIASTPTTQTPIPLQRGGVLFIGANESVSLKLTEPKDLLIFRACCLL

SMILES | inhibition
Cc1[nH]n(-c2ccccc2)c(=S)c1C=Nc1ccc([N+](=O)[O-])cc1 | 69.1% (active)
CCOC(=O)Cc1csc(NC(=O)CSc2nnc(-c3ccc(F)cc3)o2)n1 | -5.5% (inactive)
c1ccc(-c2csc(Nc3ncccn3)n2)cc1 | -2.2% (inactive)
O=C(CSc1n[nH]c(-c2ccncc2)n1)NC1CCS(=O)(=O)C1 (centres undefined) | 77.1% (active)
O=C(CSc1nc2c(sc3ccccc32)c(=O)n1CCCN1CCCC1)NCC1CCCO1 (centres undefined) | -1% (inactive)
Cc1cc(C(=O)O)c(S(C)(=O)=O)s1 | -0.9% (inactive)
COc1ccc(C2=CC(c3ccc(OC)c(OC)c3)NC(=S)N2)cc1 (centres undefined) | 3.4% (inactive)
CCNc1nc(OC)nc(SCC(=O)Nc2ccccc2)n1 | 7.3% (inactive)
CC(C)CCCNc1nc(N2CCOCC2)nc(N2CCOCC2)n1 | 3.3% (inactive)
COc1ccc(C2=C(N)c3ccccc3C2=O)cc1 | 3.9% (inactive)
Cc1cc(N/N=C/c2ccc(Cl)cc2)nc(NCc2ccccc2)n1 | 21.7% (inactive)
CC(C)c1ccc(C2CC(=O)N3CN(Cc4ccco4)CSC3=C2C#N)cc1 (centres undefined) | 52.6% (active)
CN1Cc2sc(N)c(C#N)c2CC1(C)C | -8.4% (inactive)
CN(C(=S)Nc1cccnc1)c1ccc(O)cc1 | 59.2% (active)
CCn1c(N)c(C(=O)NC)sc1=S | 67.3% (active)
Oc1[nH]c2ccccc2c1C=NCC1CCCO1 (centres undefined) | -2.9% (inactive)
CC1(C)Cc2c(sc(N)c2C#N)C(C)(C)N1 | 11.6% (inactive)
CCOC(=O)c1sc(NC(=O)CSc2n[nH]c(-c3ccc(Cl)cc3Cl)n2)c(C#N)c1C | 25.2% (inactive)
CN1CCc2nc(SCC(=O)Nc3cccc(F)c3)c(C#N)c(-c3cccs3)c2C1 | 35% (inactive)
O=C(Nc1ccccc1NS(=O)(=O)c1ccc(F)cc1)C1CCCC1 | -1.7% (inactive)
CC1CCN(CC(=O)N2c3ccccc3CC2C)CC1 (centres undefined) | -23.2% (inactive)
COc1ccc(N2CSC3=C(C#N)C(c4ccc(OC)c(OC)c4)CC(=O)N3C2)c(OC)c1 (centres undefined) | 39.1% (inactive)
COc1ccccc1N1CCN(CCCCOc2cccc3ccccc23)CC1 | -10.7% (inactive)
CCOc1ccc(NC(=O)CSc2nnc(-c3ccccn3)n2C)cc1 | 2.1% (inactive)
CC(=O)Nc1ccc(S(=O)(=O)N2CCN(C(=O)c3cccnc3)CC2)cc1 | 17.8% (inactive)

SMILES | inhibition
CCc1ccccc1NC(=O)N1CCC(NC(=O)C(Cc2ccccc2)NC(C)=O)CC1 (centres undefined) | -12.4% (inactive)
CCC[n+]1c(C)sc2c(OC)ccc(OC)c21 | 3.5% (inactive)
Cc1cc(Cl)ccc1N=c1ssnc1Cl | 52.8% (active)
CCC1S/C(=N/C(=O)NC2CCCCC2)NC1=O (centres undefined) | -8.6% (inactive)
CSc1ccc(/C=C/C(=O)c2ccc(NC(=O)Cc3ccccc3)cc2)cc1 | 15.3% (inactive)
S=c1[nH]c2ccc(Cl)cc2[nH]1 | 50.2% (active)
CCN(CC)CCNC(=O)C1CCC(=O)N1CCc1ccccc1 (centres undefined) | 4.7% (inactive)
CCOc1cc(C(C#N)N2CCOCC2)ccc1OC (centres undefined) | 12% (inactive)
COc1ccc2[nH]cc(CCn3ccc(=O)c(C)c3C)c2c1 | 0.3% (inactive)
O=C(CCc1ccccc1)Nc1cccc(NC(=O)CCc2ccccc2)c1 | 13.7% (inactive)
Cc1cc(C)nc(NC(=O)c2c(-c3c(Cl)cccc3Cl)noc2C)n1 | 9.1% (inactive)
CCOC(=O)c1c(C2COc3ccccc3O2)csc1NC(=O)c1ccccc1 (centres undefined) | 15.6% (inactive)
Cc1ccc(-c2nnc(SCC(=O)NC3CCS(=O)(=O)C3)nc2-c2ccc(C)cc2)cc1 (centres undefined) | 3.8% (inactive)
C/C=C/c1c(F)c(F)c(Oc2ccc(C(=O)O)cc2)c(F)c1F | -3.5% (inactive)
Oc1ccc2ccccc2c1C=NC1CCCCC1 | 79.8% (active)
O=C(CCS(=O)(=O)c1ccccc1)N1CCOCC1 | -8.2% (inactive)
CC1(C)CC(=O)c2sc(NC(=O)c3ccc4ncsc4c3)nc2C1 | -7.8% (inactive)
CC(NS(=O)(=O)c1ccccc1)C(c1cccs1)N1CCN(C)CC1 (centres undefined) | 1.7% (inactive)
c1csc(-c2nn3c(C4COc5ccccc5O4)nnc3s2)c1 (centres undefined) | 37.9% (inactive)
COc1cc(/C=N/N=C(/C(=O)c2ccccc2)c2ccccc2)cc(OC)c1O | 22% (inactive)
CCn1c2ccccc2c2nc3cc(C(=O)O)ccc3nc21 | 6.3% (inactive)
Cc1cccc(C2(c3cccc(C)c3)CC2C(=O)NCC2CCCO2)c1 (centres undefined) | -4.2% (inactive)
CC(C)(C)c1ccc(C(=O)CSc2nc3ccccc3c(=O)[nH]2)cc1 | -6.3% (inactive)
CCN=c1scc(C)n1/N=C/c1ccc(O)c(O)c1O | 82.5% (active)
CN(C(=O)CS(=O)(=O)c1cn(CC(=O)N2CCOCC2)c2ccccc12)c1ccccc1 | -4.3% (inactive)

SMILES | inhibition
O=C(Nc1ccc(N2CCN(c3ccccc3)CC2)c(F)c1)C1CC1 | -5.7% (inactive)
COc1ccc2nc(S(=O)Cc3ncc(C)c(OC)c3C)[nH]c2c1 (centres undefined) | 72.5% (active)
O=C(Cn1cc(/C=N/NC(=O)c2ccccc2Br)c2ccccc21)Nc1ccc(F)cc1 | 5.7% (inactive)
O=C(CCN1C(=O)C2CC=C(Cl)CC2C1=O)NC1CCCCC1 (centres undefined) | -7.8% (inactive)
CCC(CC)c1nc(C#N)c(NCc2ccccc2)o1 | 5.4% (inactive)
COc1ccc(C2(c3ccc(O)cc3O)CC(c3ccccc3Cl)NC(=S)N2)cc1 (centres undefined) | 11.9% (inactive)
CCOC(=O)c1sc(NC(=O)C2CCCO2)c(C(=O)OCC)c1C (centres undefined) | 11.4% (inactive)
Cc1ccc(NCc2ccc(O)c3ncccc23)cc1C | 55.8% (active)
CCS(=O)(=O)N1CCC(C(=O)NCc2cccnc2)CC1 | 4.6% (inactive)
Cn1c(N)c(C(=O)Nc2ccc3ccccc3c2)sc1=S | 64.8% (active)
CCOC(=O)c1cc(-c2ccccc2)sc1NC(=O)c1ccc(OC)cc1 | 68.2% (active)
Fc1ccc(COc2ccc(/C=N/n3cnnc3)cc2)cc1 | -3.3% (inactive)
CC[n+]1ccccc1/C=C/c1ccc(N(C)C)cc1 | 26.1% (inactive)
CCN(CC)S(=O)(=O)c1cccc(C(=O)N/N=C/c2ccc(O)c(O)c2O)c1 | 77.7% (active)
Cc1cc(NC(=O)C(C)C)ncc1NC(=O)c1ccccn1 | 0.2% (inactive)
COc1cc(C(=S)N2CCCC2)cc(Cl)c1O | 4.8% (inactive)
COC(=O)C1=C(C)N(Cc2ccco2)C(=O)/C1=C\c1ccc(N(C)C)cc1 | 63.9% (active)
CCN1/C(=N\N)c2cccc3cccc1c23 | -48% (inactive)
O=C1c2ccccc2C(=O)N1CC1c2ccccc2CCN1S(=O)(=O)c1cnc[nH]1 (centres undefined) | 7.7% (inactive)
CCCCN(C(=O)Cn1nnc2ccccc21)C(C(=O)NCc1ccco1)c1ccncc1 (centres undefined) | -0.5% (inactive)
CC(=O)c1cccc(NC(=O)NNC(=O)CCC(=O)Nc2ccc(C)c(C)c2)c1 | -12% (inactive)
Cc1ccc(NCC(=O)c2ccc([N+](=O)[O-])cc2)cc1 | -45.3% (inactive)
CCCCn1c(SCC(=O)OCC)nc2c1c(=O)[nH]c(=O)n2C | 3.6% (inactive)
Cc1ccc(NC(=S)Nc2cccc3cnccc23)c(C)c1 | 37.8% (inactive)
Cc1nc2sc(C(c3cccs3)N3CCN(c4ccccc4)CC3)c(O)n2n1 (centres undefined) | 4.2% (inactive)

SMILES | inhibition
COc1cc2c(cc1/C=C/C(=O)O)OC(C)C2 (centres undefined) | 9.4% (inactive)
CCOC(=O)CSc1nc(C(C)(C)C)cc(C(F)(F)F)c1C#N | 5.9% (inactive)
CCOC(=O)c1c(CN2CCC(C)CC2)oc2ccc(OC)cc12 | -3.3% (inactive)
CCc1c(C)sc(NC(=O)C2CC2c2ccccc2)c1C(N)=O (centres undefined) | 7.7% (inactive)
O=C(NCc1ccco1)c1cnn2c1NC(c1ccc(Br)cc1)CC2C(F)(F)F (centres undefined) | 27% (inactive)
CCCCCCn1c(SCC(=O)OC)nc2c1c(=O)[nH]c(=O)n2C | 54% (active)
C=CCN1C(=O)/C(=C/c2ccc(OC(C)=O)c(OCC)c2[N+](=O)[O-])SC1=S | 41.3% (inactive)
O=C(O)CCC(=O)NNC(=O)CCC(=O)Nc1ccccc1 | 13.6% (inactive)
O=C(CN1c2cccc3cccc(c23)S1(=O)=O)N1CCOCC1 | 1% (inactive)
COc1ccc(C(=O)NC(C)c2ccccc2)cc1Br (centres undefined) | 3.2% (inactive)
COc1cccc(C=Nc2cc(C)on2)c1O | 13.5% (inactive)
Cc1ccccc1CNC(=O)Cc1cccs1 | 2% (inactive)
COc1cccc2c1C(=O)c1ccc3ccccc3c1C2=O | -43.2% (inactive)
Cn1c(N)c(C(=O)NCc2ccccc2)sc1=S | 12.3% (inactive)
O=C(Nc1ncc(Cl)cc1Cl)c1c(F)cccc1Cl | -15.8% (inactive)
C[N+]1(CC(O)COCC2COc3ccccc3O2)CCOCC1 (centres undefined) | 66.2% (active)
COc1ccc(C(=O)COC(=O)CCN=C2NS(=O)(=O)c3ccccc32)cc1OC | -5.9% (inactive)
CC(C)C(C)NC(=O)COC(=O)c1cccc(C(=O)OCC(=O)NC(C)C(C)C)n1 (centres undefined) | 21.9% (inactive)
Cc1ncc(CO)c(/C=N/NC(=O)c2ccc(Br)cc2)c1O | 15.7% (inactive)
CCOC(=O)c1c(Cc2ccccc2)c[nH]c1C | -17.6% (inactive)
CCCCN(C(=O)c1ccc(S(=O)(=O)N(C)C)cc1)c1nc2ccccc2s1 | 11.7% (inactive)
COc1ccc(-c2c(C)n([O-])c3c([n+]2=O)CCC3)cc1OC | 8% (inactive)
CCOC(=O)C1=C(C)NC(C)=C(C(=O)OC)C1c1cccc([N+](=O)[O-])c1 (centres undefined) | 13.5% (inactive) and 1.6% (inactive)
O=C(CS(=O)(=O)c1ccc(Cl)cc1)NCCS(=O)(=O)c1ccc(Cl)cc1 | 59.5% (active)
